# PubChem BioAssay
# Several values for one entry are separate records, joined by “and”; a condition that tells them apart may be missing. Equal entries are not always repeated. Activity calls are given as the source filed them.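 How the source made its calls, unless noted: active means compound raises GLP1 secretion from the human gut endocrine cells, with no numeric limit stated; inactive means the rest.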
# How the values were obtained:
# [1] = yeast 75Q aggregation reduction – 75Q-TubU reporter (AID 1593); conditions: Yeast 75Q polyglutamine aggregation reporter
# [2] = blockers of cytochrome c efflux from mitochondria – biochemical, purified mitochondria (AID 1603); conditions: stronger effect = lower value;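 further: mouse liver mitochondria challenged with calcium chloride; signal normalized to the plate average as 100%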
# [3] = polyglutamine aggregate formation blockers (AID 1604); conditions: polyglutamine-induced protein aggregation inhibition assay; stronger effect = higher value; tested at 2.5 µM
# [4] = Wnt pathway potentiators raising nuclear beta-catenin – imaging, WNT3A-conditioned medium, mouse C2C12, NPC library, primary screen (AID 1117326; in the data active means nuclear beta-catenin stimulation mostly above about 4.2%, no sharp cut-off; inactive means mostly below about 10%); conditions: stronger effect = higher value
# [5] = stimulators of insulin release from INS-1E, primary screen, cell-based, 5 mM glucose, NPC library (AID 1117329;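 active means compound raises insulin release from rat beta cells at 5 mM glucose, no numeric limit stated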); conditions: rat INS-1E insulin secretion, at 10 µM, stronger effect = higher value
# [6] = growth inhibition of GSK3B-pretreated HCT116 cells – cell-based, CellTiter-Glo, 0.2 to 20 µM (AID 1117336;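 active means compounds lowering colon cancer cell viability after pretreatment blocking the GSK3B kinase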); conditions: HCT116 viability after GSK3B inhibitor, at 20 µM, stronger effect = higher value
# [7] = inhibition of endothelial tube formation, primary screen, imaging, VEGF stimulated, CD31 staining, tube area, NPC library (AID 1117340;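 active means compound that reduces growth-factor-driven endothelial tube area in a mixed cell culture, no cutoff stated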); conditions: VEGF-stimulated ADSC/ECFC co-culture, at 10 µM, stronger effect = higher value
# [8] = GLP1 release stimulators, primary, NCI-H716, NPC library (AID 1117341); conditions: NCI-H716 cells, at 10 µM, stronger effect = higher value
# [9] = HCT116 colon cancer cell growth inhibition, primary screen, CellTiter-Glo luminescence, NPC library (AID 1117342;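 active means compounds that lower survival of HCT116 colon cancer cells in the luminescence readout, no numeric limit stated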); conditions: at 20 µM (top of the series)
# [10] = reduced SW480 viability measured with CellTiter-Glo, NPC library, primary (AID 1117343;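 active means compounds that lower viability of the colon cancer cells in the luminescence readout, with no numeric limit stated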); conditions: CellTiter-Glo luminescence; at 20 µM (top of the series)
# [11] = NPC library primary testing for decreased DLD-1 cell viability via CellTiter-Glo (AID 1117346;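 active means compounds that lower survival of DLD-1 colon cancer cells in the luminescence readout, no cutoff given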); conditions: DLD-1 viability, CellTiter-Glo luminescence; at 20 µM (top of the series)
# [12] = biological target: 6-phosphogluconate dehydrogenase, decarboxylating (Homo sapiens) (UniProt P52209); test: inhibition of human phosphogluconate dehydrogenase – biochemical, recombinant enzyme, NADPH absorbance, primary screen (AID 1159550;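 active means at least 20% inhibition of 6-phosphogluconate dehydrogenase activity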); conditions: recombinant 6PGD, NADPH absorbance 341 nm; at 10 µM; stronger effect = higher value
# Chain of 6-phosphogluconate dehydrogenase, decarboxylating (Homo sapiens) (P52209 whole entry, looked up): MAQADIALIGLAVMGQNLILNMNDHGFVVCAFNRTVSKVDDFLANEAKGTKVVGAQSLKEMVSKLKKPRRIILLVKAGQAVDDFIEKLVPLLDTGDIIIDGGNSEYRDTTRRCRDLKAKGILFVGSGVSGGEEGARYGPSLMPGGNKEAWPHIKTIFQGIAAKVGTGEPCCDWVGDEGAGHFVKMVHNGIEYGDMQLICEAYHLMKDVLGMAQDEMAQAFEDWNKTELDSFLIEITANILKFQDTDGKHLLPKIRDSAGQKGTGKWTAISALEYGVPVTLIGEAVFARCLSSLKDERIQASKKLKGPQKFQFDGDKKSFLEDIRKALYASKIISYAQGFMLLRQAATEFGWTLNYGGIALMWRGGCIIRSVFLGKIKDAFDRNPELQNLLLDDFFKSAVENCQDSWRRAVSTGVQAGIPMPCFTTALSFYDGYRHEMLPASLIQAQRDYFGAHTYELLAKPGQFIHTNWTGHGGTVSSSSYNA
# [13] = EMT-state selective cytotoxicity in co-culture – imaging, PC-3E GFP, TEM4-18 mCherry, primary screen (AID 1345086;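 active means compounds killing one labelled cell type while sparing the other, by normalised counts and ratio limits, not self-fluorescent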;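 on all read-outs here: cells exposed to compound for 72 h before imaging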;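 on red/green cell ratio (normalised): normalised mesenchymal count divided by normalised epithelial count so high means epithelial killing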); conditions: PC-3E GFP / TEM4-18 mCherry co-culture, imaging cell counts, at 1 µM; for red/green cell ratio (normalised): actives lie on both sides
# [14] = system: Aerobactin synthetase IucA (Klebsiella pneumoniae hvKP1); test: IucA enzyme inhibition, primary screen, biochemical, Spectrum library (AID 1346200; call rule not given here;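 further: 100% = wells without compound and 0% = wells lacking enzyme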); conditions: malachite green pyrophosphate, A620, at 8 µM, stronger effect = lower value
# [15] = MELAS cybrid and Rieske KO viability enhancers – cell-based, MELAS cybrids, Rieske KO mouse fibroblasts, CellTiter-Glo, primary screen (AID 1508586;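 active means mean z-score across replicates of 1.96 or higher in either the MELAS or the Rieske mutant cell line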;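 further: z relative to plate mean and SD of compound and empty wells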); conditions: low glucose
# [16] = biological target: NAD(+) hydrolase SARM1 (Homo sapiens) (UniProt Q6SZW1); test: blocking NAD cleavage by SARM1 SAM-TIR – cell lysate, NAD-Glo luminescence (AID 1508614;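 active means compound whose remaining NAD level is above about 45 nM, limit read from the data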); conditions: SAM-TIR HEK293T lysate NADase, at 1 µM, stronger effect = higher value
# Chain of NAD(+) hydrolase SARM1 (Homo sapiens) (Q6SZW1 whole entry, looked up, the tested form may be a part): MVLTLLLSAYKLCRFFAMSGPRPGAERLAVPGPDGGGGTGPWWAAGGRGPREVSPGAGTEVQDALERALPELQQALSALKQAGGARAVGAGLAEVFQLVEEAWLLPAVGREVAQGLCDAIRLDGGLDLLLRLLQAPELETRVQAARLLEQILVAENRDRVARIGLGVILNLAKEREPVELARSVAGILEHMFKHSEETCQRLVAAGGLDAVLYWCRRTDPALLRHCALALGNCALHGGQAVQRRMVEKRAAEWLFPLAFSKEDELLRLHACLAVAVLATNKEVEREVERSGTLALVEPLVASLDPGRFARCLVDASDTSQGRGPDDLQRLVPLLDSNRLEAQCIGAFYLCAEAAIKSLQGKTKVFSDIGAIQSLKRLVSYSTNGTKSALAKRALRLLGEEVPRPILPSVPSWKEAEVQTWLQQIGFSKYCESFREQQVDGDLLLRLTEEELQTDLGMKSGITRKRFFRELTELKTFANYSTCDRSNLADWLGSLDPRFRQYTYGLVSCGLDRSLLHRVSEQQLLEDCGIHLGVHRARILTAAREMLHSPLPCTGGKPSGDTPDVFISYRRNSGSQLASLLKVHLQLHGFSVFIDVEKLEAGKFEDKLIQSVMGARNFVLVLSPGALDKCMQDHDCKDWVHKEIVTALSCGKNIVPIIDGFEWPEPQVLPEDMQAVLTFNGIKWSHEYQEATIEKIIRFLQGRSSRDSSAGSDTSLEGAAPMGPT
# [17] = biological target: Mitogen-activated protein kinase 7 (Homo sapiens) (UniProt Q13164); test: Gal4-ERK5 driven luciferase induction – cell-based, HTS, primary screen (AID 1508626;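 active means luciferase signal above three times the same-plate solvent-only control wells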;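 further: luciferase driven by Gal4-ERK5 fusion binding five Gal4 sites before minimal TATA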); conditions: HeLa Gal4-ERK5 transactivation, 18 h, at 5 µM, stronger effect = higher value
# Chain of Mitogen-activated protein kinase 7 (Homo sapiens) (Q13164 whole entry, looked up, the tested form may be a part): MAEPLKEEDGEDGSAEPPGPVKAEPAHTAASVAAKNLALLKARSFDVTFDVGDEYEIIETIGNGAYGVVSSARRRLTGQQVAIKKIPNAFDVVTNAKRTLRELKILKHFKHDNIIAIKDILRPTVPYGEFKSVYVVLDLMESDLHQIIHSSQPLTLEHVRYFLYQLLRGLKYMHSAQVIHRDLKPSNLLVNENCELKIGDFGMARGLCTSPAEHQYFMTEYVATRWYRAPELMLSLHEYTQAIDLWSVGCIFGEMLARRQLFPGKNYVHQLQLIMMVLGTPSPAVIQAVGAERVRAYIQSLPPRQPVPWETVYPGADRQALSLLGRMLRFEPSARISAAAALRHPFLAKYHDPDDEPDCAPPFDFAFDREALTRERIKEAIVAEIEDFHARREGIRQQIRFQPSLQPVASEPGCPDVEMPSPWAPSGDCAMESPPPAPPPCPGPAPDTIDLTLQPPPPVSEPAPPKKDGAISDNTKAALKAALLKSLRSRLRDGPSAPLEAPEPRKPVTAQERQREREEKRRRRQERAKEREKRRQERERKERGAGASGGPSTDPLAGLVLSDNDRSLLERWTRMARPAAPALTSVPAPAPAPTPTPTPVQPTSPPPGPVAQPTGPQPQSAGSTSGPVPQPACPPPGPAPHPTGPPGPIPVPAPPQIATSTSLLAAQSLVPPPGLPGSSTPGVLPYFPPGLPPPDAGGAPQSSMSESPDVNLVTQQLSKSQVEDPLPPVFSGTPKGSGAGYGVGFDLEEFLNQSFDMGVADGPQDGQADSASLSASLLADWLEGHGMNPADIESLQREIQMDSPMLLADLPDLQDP
# [18] = galactose survival enhancers in mitochondrial complex I cybrids – cell-based, galactose medium, ATP luminescence, primary screen (AID 1645843;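 active means z-score of at least 1.8 in each of two replicates, scored against plate mean and spread of sample wells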;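 further: positive z means more ATP and so rescue of galactose-driven cybrid death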); conditions: complex I mutant cybrid cells, 72 h, stronger effect = higher value
# [19] = P. berghei load reduction in hepatocytes – cell-based, HepG2, luciferase luminescence, HepG2 viability, primary screen (AID 624349; in the data active means parasite load remaining mostly below about 12%, no sharp cut-off; inactive means mostly above about 10%;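 further: 100% = mean of DMSO negative control wells on the same plate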); conditions: P. berghei liver stage in HepG2, luciferase luminescence, concentration not given here; parasite load remaining: stronger effect = lower value; viability: measured here: HepG2 viability without parasites
# [20] = viability loss with induced miR-34 in A549 – imaging, A549 dox-inducible miR-34, nuclei and caspase counts, primary screen (AID 1347080;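 active means compounds whose cell count with miR-34 switched on is under 0.7 times the count with it off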); conditions: A549 miR-34 inducible, Hoechst nuclei count, 48 h
# [21] = measured here: epithelial PC-3E GFP cell survival
# [22] = measured here: mesenchymal TEM4-18 mCherry cell survival
# [23] = MELAS cybrid survival, CellTiter-Glo 48 h, stronger effect = higher value
# [24] = Rieske KO mouse fibroblast survival, CellTiter-Glo 72 h
# [25] = measured here: relative caspase fold change +Dox/-Dox
# [26] = measured here: total cells with miR-34 induction, stronger effect = lower value
# [27] = measured here: total cells without miR-34 induction
smiles,measurement,setting,value
COC(=O)C1=CCCN(C)C1,score,[1],1.73
same,cytochrome c release ratio,[2],0.68
same,inhibition of aggregation,[3],81.4%
same,nuclear beta-catenin stimulation,[4]; at 10 µM,4.2% (inactive)
same,nuclear beta-catenin stimulation,"[4]; stimulation, at 2 µM",2.3%
same,insulin secretion stimulation,[5],-0.6% (inactive)
same,viability decrease,[6],-6.9% (inactive)
same,tube area decrease,[7],25.2% (inactive)
same,GLP1 secretion stimulation,[8],-0.8% (inactive)
same,inhibition of viability,[9],-3.33% (inactive)
same,viability decrease (inhibition),[10],8.4% (inactive)
same,viability decrease (inhibition),[11],-18.9% (inactive)
same,inhibition,[12],-2.35% (inactive)
same,red/green cell ratio (normalised),[13],1.16 (inactive)
same,normalised cell number,[13]; [21],0.91
same,normalised cell number,[13]; [22],1.07
same,activity remaining,[14],112% (inactive)
same,z-score,[15]; [23],-0.328 (inactive)
same,z-score,[15]; [24],0.482
same,remaining NAD,[16],10 nM (inactive)
same,luciferase signal,[17],52 AU (inactive)
same,z-score,[18],-0.47 (inactive)
O=[N+]([O-])/N=C1\NCCN1Cc1ccc(Cl)nc1,nuclear beta-catenin stimulation,[4]; at 10 µM,0.9% (inactive)
same,nuclear beta-catenin stimulation,"[4]; stimulation, at 2 µM",1.2%
same,insulin secretion stimulation,[5],-1.2% (inactive)
same,viability decrease,[6],-10.2% (inactive)
same,tube area decrease,[7],-4.1% (inactive)
same,GLP1 secretion stimulation,[8],-2% (inactive)
same,inhibition of viability,[9],9.4% (inactive)
same,viability decrease (inhibition),[10],27.9% (inactive)
same,viability decrease (inhibition),[11],-0.3% (inactive)
same,inhibition,[12],-7.9% (inactive)
CCCOC(=O)c1cncn1C(C)c1ccccc1 (configuration not stated),nuclear beta-catenin stimulation,[4]; at 10 µM,3.6% (inactive)
same,nuclear beta-catenin stimulation,"[4]; stimulation, at 2 µM",0.7%
same,insulin secretion stimulation,[5],4.8% (inactive)
same,viability decrease,[6],-12.2% (inactive)
same,tube area decrease,[7],-7.5% (inactive)
same,GLP1 secretion stimulation,[8],1.9% (inactive)
same,inhibition of viability,[9],11% (inactive)
same,viability decrease (inhibition),[10],-24.3% (inactive)
same,viability decrease (inhibition),[11],18.7% (inactive)
Cc1ncc(CNC(=O)N(CCCl)N=O)c(N)n1,parasite load remaining,[19],130% (inactive)
same,viability,[19],90.7%
same,nuclear beta-catenin stimulation,[4]; at 10 µM,3% (inactive)
same,nuclear beta-catenin stimulation,"[4]; stimulation, at 2 µM",-0.9%
same,insulin secretion stimulation,[5],0.3% (inactive)
same,viability decrease,[6],-0.8% (inactive)
same,tube area decrease,[7],28.9% (inactive)
same,GLP1 secretion stimulation,[8],-6% (inactive)
same,inhibition of viability,[9],-0.1% (inactive)
same,viability decrease (inhibition),[10],10.9% (inactive)
same,viability decrease (inhibition),[11],1.8% (inactive)
same,inhibition,[12],2.15% (inactive)
same,red/green cell ratio (normalised),[13],0.95 (inactive)
same,normalised cell number,[13]; [21],0.91
same,normalised cell number,[13]; [22],0.86
same,activity remaining,[14],107% (inactive)
same,fold change,[20]; stronger effect = lower value,0.981 (inactive)
same,fold change,[20]; [25],1.12
same,cell count,[20]; [26],6420
same,cell count,[20]; [27],6540
same,remaining NAD,[16],10 nM (inactive)
same,luciferase signal,[17],100 AU (inactive)
same,z-score,[18],-0.62 (inactive)
N[C@@H](Cc1ccc(N(CCCl)CCCl)cc1)C(=O)O,score,[1],1.14
same,cytochrome c release ratio,[2],0.77
same,inhibition of aggregation,[3],49.4%
same,parasite load remaining,[19],85.5% (inactive) and 46.9% (inactive)
same,viability,[19],102% and 79%
same,nuclear beta-catenin stimulation,[4]; at 10 µM,5.3% (inactive)
same,nuclear beta-catenin stimulation,"[4]; stimulation, at 2 µM",-1.1%
same,insulin secretion stimulation,[5],-2.1% (inactive)
same,viability decrease,[6],57.9% (active)
same,tube area decrease,[7],89.6% (active)
same,GLP1 secretion stimulation,[8],0.9% (inactive)
same,inhibition of viability,[9],11.2% (inactive)
same,viability decrease (inhibition),[10],8.5% (inactive)
same,viability decrease (inhibition),[11],8.7% (inactive)
same,inhibition,[12],-5.9% (inactive)
same,red/green cell ratio (normalised),[13],0.83 (inactive)
same,normalised cell number,[13]; [21],0.94
same,normalised cell number,[13]; [22],0.77
same,activity remaining,[14],104% (inactive)
same,fold change,[20]; stronger effect = lower value,0.909 (inactive) and 0.963 (inactive)
same,fold change,[20]; [25],1.01 and 1.57
same,cell count,[20]; [26],3400 and 2500
same,cell count,[20]; [27],3740 and 2600
same,z-score,[15]; [23],0.0989 (inactive)
same,z-score,[15]; [24],-1.05
same,remaining NAD,[16],10 nM (inactive)
same,luciferase signal,[17],40 AU (inactive)
same,z-score,[18],-1.76 (inactive)
